The whole screen tested about 340,000 compounds, of which fewer than 10 were called active. About 2% were inconclusive and are not listed. The call rests on the fitted dose curve; in most records, active means well fitted curve in the direction sought with a large enough effect; inconclusive means small, poorly fitted or top-dose-only effect, or another doubt; inactive means no such curve, though single readings can be large or run the other way. Only a sample is shown.
Experiment: qHTS Assay for Modulators of miRNAs and/orActivators of miR-21;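 further: miR-21 action dims this reporter so a rising signal means less miR-21 action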
Conditions: HeLa miR-21 FLuc reporter, luciferase, 48 h; series mostly up to 38.3 µM
Description: MLSCN Grant: 1 R21 NS059478-01 Assay Provider: Qihong Huang, The Wistar Institute NCGC Assay Overview: MicroRNAs (miRNAs) are endogenously encoded small (~20-25 nucleotides), nonprotein-coding RNAs that are involved in post-transcriptional repression of target messenger RNAs (mRNAs) (Le and Hannon, 2004). Estimated to be involved in the regulation of 30% of all protein-coding mRNAs (Filipowicz et al., 2008), miRNAs play a significant role in many biological processes including cellular differentiation and tissue development (Ghildiyal and Zamore, 2009).
NCGC Assay Protocol Summary: Reagents: HeLa cells stably expressing firefly luciferase (FLuc) under the control of a CMV promoter (upstream) and a miR-21 binding sequence directly downstream of the gene. These cells endogenously express miR-21. Control compounds used were compound C3 (provided by collaborator), N6-phenyladenosine (MP Biomedicals, 0215379625), and DMSO. Assay Summary: 6uL of HeLa miR-21-FLuc cells in assay buffer (DMEM, Invitrogen #21063-029; 10% FBS, HyClone #SH30071.03) were dispensed at 2000cells/well (3.3 x 10^5 cells/mL) into Greiner solid-white TC-treated 1536-well plates using a Multidrop Combi (Thermo Fisher Scientific). Plates were incubated for one hour at 37 degree Celsius, 95% humidity, 5% CO2. These assay plates were then treated with 23nL of compound or DMSO using a Kalypsys pin tool, which allows for delivery of a 24-point titration of each compound to the assay plate, with a final compound concentration ranging from approximately 40uM to 5pM. Assay plates were then incubated for 48 hours. After incubation, plates were allowed to come to RT for one hour prior to delivery of 3uL of 3X luciferase detection reagent. After a 15 minute incubation to allow for cell lysis, luciferase activity was measured using a ViewLux CCD imager (PerkinElmer), with an average exposure time of 2-12 seconds. Keywords: NIH Roadmap, MLPCN, MLSMR, qHTS, miR-21, microRNA, firefly luciferase, FLuc.

| Structure (SMILES) | outcome |
| --- | --- |
| CCCN1CCN(CCCNC(=O)c2cnn(-c3ccc(C)cc3)c2-n2cccc2)CC1 | inactive |
| CCCCN(CC)C(=O)c1c[nH]c2ccc(S(=O)(=O)Nc3cccc(OC)c3)cc2c1=O | inactive |
| Cc1c(-c2nc(-c3ccc4c(c3)OCO4)no2)nnn1-c1ccc(Br)cc1F | inactive |
| O=C(NCc1cccnc1)C(=O)NCC(c1cccnc1)N1CCN(c2ccccc2)CC1 (stereo unspecified) | inactive |
| Cc1ccccc1C(=O)NCc1nc(-c2ccc(Cl)cc2)no1 | inactive |
| CCOc1ccc(NC(=O)Cn2c(=O)n(CCCC(=O)NCc3ccc4c(c3)OCO4)c(=O)c3ccccc32)cc1 | inactive |
| CCOc1ccc(Nc2oc(/C=C/c3ccc(F)cc3)nc2C#N)cc1 | inactive |
| CCOc1ccc(OCC)c(NC(=O)c2cc(C)nc3c2c(C)nn3-c2cccc(Cl)c2C)c1 | inactive |
| COC(=O)c1ccc(NC(=O)CCc2c(C)nc3c(c(C)nn3-c3ccc(C)cc3)c2C)cc1 | inactive |
| COc1cc(Cl)c(NC(=O)CC(C)S(=O)(=O)c2cc3c(cc2C)NC(=O)CO3)c(OC)c1 (stereo unspecified) | inactive |
| Cc1ccc(CN2CCc3nc(N4CCN(C)CC4)ncc3C2)cc1 | inactive |
| CCOC(=O)c1ccc2c(c1)N(Cc1cccc(OC)c1)C(=O)c1ccccc1S2(=O)=O | inactive |
| COc1ccc(Cc2nc3ccc(C(=O)NCc4ccccc4C)cc3o2)cc1 | inactive |
| CCOC(=O)c1c(C)[nH]c(CCC(=O)NCCCN2CCN(c3cccc(Cl)c3)CC2)c1C | inactive |
| Cc1ccc(SCC(=O)Nc2ccc3oc(-c4ccccc4F)nc3c2)cc1 | inactive |
| CN(C(=O)CSc1nc2ccccc2n1Cc1ccccc1C#N)c1ccccc1 | inactive |
| CCc1nnc(SCc2nc(-c3cccc(C)c3)oc2C)c2cc3sc(C)cc3n12 | inactive |
| COc1ccccc1N1CCN(c2ncnc3onc(-c4ccc(F)cc4)c23)CC1 | inactive |
| CC(C)Oc1ccc(CNC(=O)C2CCN(c3nc4ccccc4n(C)c3=O)CC2)cc1 | inactive |
| CC(C)c1ccc(NS(=O)(=O)c2ccc3[nH]cc(C(=O)NC4CCCC4)c(=O)c3c2)cc1 | inactive |
| Cc1ccc(-n2nc(C)c3c(C)cc(=O)n(CC(=O)Nc4ccc(C(C)C)cc4)c32)cc1 | inactive |

| Structure (SMILES) | outcome |
| --- | --- |
| O=C(NCCCO)c1nn(-c2ccc(Cl)cc2)nc1CO | inactive |
| COc1ccccc1CNC(=O)CCCn1c(=O)c2ccccc2n(CC(=O)Nc2ccc(C)cc2Cl)c1=O | inactive |
| COc1cccc(-n2c(=O)c3c(C)c(C(=O)N(C)C)sc3n(Cc3cccc(C)c3)c2=O)c1 | inactive |
| CCOc1cccc2sc(N3CCN(C(=O)C4CC4)CC3)nc12 | inactive |
| CCc1nn(CC(=O)N2CCN(c3ccc(Cl)cc3)CC2)c(=O)c2cc3occc3n12 | inactive |
| CSc1ncc(C(=O)NCc2ccccc2Cl)c(C(F)(F)F)n1 | inactive |
| COc1ccc(CC(=O)Nc2nnc3n2CCS3)cc1OC | inactive |
| Cc1ccc(-c2nn(CCC(=O)Nc3ccc(Cl)c(Cl)c3)c(=O)c3ccccc23)cc1 | inactive |
| CCC(=O)Nc1ccccc1-c1nc2ccccc2n(CC(=O)Nc2ccc(C)c(C)c2)c1=O | inactive |
| CCN1CCc2nc3sc(C(=O)Nc4ccccc4OC(F)(F)F)c(N)c3cc2C1 | inactive |
| CCOC(=O)c1cc(NC(=O)c2ccc(F)cc2)c(=O)n2c1oc1ccccc12 | inactive |
| CCOc1ccc(N(CC)S(=O)(=O)N2CCCC(C(=O)NCc3ccc(SC)cc3)C2)cc1 (stereo unspecified) | inactive |
| COc1ccc(CNC(=O)CSc2n[nH]c(-c3ccc(F)cc3)n2)cc1 | inactive |
| COc1ccc(CN2C(=O)C(NC(=O)c3cccc(C)c3)(C(F)(F)F)N=C2c2ccccc2)cc1 (stereo unspecified) | inactive |
| Cc1c(Cl)cccc1NC(=O)C(=O)NCCc1csc2nc(-c3ccccc3F)nn12 | inactive |
| COCCNC(=O)CSc1c(C)cnc2c1c(=O)n(C)c(=O)n2C | inactive |
| O=C(c1ccccc1F)N1CCC(c2nc3c(nnn3Cc3cccc(F)c3)c(=O)[nH]2)CC1 | inactive |
| COc1ccc(OC)c(NC(=O)CSC2=Nc3ccccc3C3=NC(CC(=O)NCc4ccc(F)cc4)C(=O)N23)c1 (stereo unspecified) | inactive |
| COc1ccccc1-c1nnc(SCC(N)=O)o1 | inactive |
| COc1cc(NS(=O)(=O)c2ccc3c(c2)OCC(C(=O)N2CCCC2)O3)cc(OC)c1 (stereo unspecified) | inactive |
| Cc1ccc(C)c(NC(=O)CSC2=Nc3ccccc3N=C(c3ccc(F)cc3)C2)c1 | inactive |

| Structure (SMILES) | outcome |
| --- | --- |
| Cc1cc(C)cc(NC(=O)Cc2csc(C)n2)c1 | inactive |
| CCc1nccn1S(=O)(=O)c1cc(Br)ccc1Br | inactive |
| CC(=O)Nc1ccc(NC(=O)CSc2nnc3c4cc(Br)ccc4n(C)c3n2)cc1 | inactive |
| Cc1ccc(C)c(CNC(=O)c2cc3ccccn3n2)c1 | inactive |
| Cc1ccc(C)c(Cn2c(C)c(CNCc3ccc(F)cc3)c(C(=O)O)c2C)c1 | inactive |
| CCOC(=O)c1ccc(NC(=O)CSc2nc3c([nH]c4ccccc43)c(=O)n2C)cc1 | inactive |
| CCc1ccc(-n2nnc(-c3nc(-c4ccccc4)no3)c2C)cc1 | inactive |
| O=C(NCCCN1CCN(c2cccc(Cl)c2)CC1)c1nnc(Cc2ccc(F)cc2Cl)o1 | inactive |
| CCNC(=O)CC1C(=O)N(c2ccc(F)cc2)C(=O)N1Cc1ccc(C)cc1 (stereo unspecified) | inactive |
| CCOC(=O)c1[nH]c(C)c(CCC(=O)NCc2ccccc2C)c1C | inactive |
| COc1ccc(NC(=O)COCc2cc(-c3ccco3)on2)cc1 | inactive |
| O=C(CCSCc1cccc(F)c1)NCc1ccccc1 | inactive |
| CN(Cc1ccccc1)c1ccc(-c2nc(-c3ccccc3)no2)cc1[N+](=O)[O-] | inactive |
| Cc1ccc(C(=O)Nc2cc3c(cc2N2CCCC2)n(C)c(=O)c(=O)n3C)cc1 | inactive |
| CCCOC(=O)c1c(NC(=O)c2cc3nc(-c4ccc(OC)cc4)cc(C(F)(F)F)n3n2)sc2c1CCCC2 | inactive |
| Cc1ccc(-c2nc(CS(=O)(=O)CC(=O)NCc3ccccc3Cl)c(C)o2)cc1 | inactive |
| Cc1nn(C(C)C(=O)NCCc2ccccc2)c(=O)c2c1sc1ccccc12 (stereo unspecified) | inactive |
| CCN(C(=O)Cn1cc(S(=O)(=O)N2CCN(c3ccccc3F)CC2)c2ccccc2c1=O)c1ccc(C)c(C)c1 | inactive |
| CCOC(=O)c1cccc(NC(=O)c2cc(S(=O)(=O)N3CCCC(C)C3)cn2C)c1 (stereo unspecified) | inactive |

From PubChem BioAssay AID2288 (National Center for Advancing Translational Sciences (NCATS), 2010)
